Measurements from the supplement of paper PMC4466140.

B1: unnamed (peptide)
chain: GAGERPRLVPRPINV
B2: unnamed (peptide)
chain: IPSRPAPKPPSSASA
B3: unnamed (peptide)
chain: KRRTSLFPWLHKPGI

What follows are binders tested against AgAbp1 (assay: SPOT peptide array binding signal intensity (averaged, normalized) (arbitrary units (background-subtracted, floor 0; scale differs between SH3 domains)); higher = stronger binding of the SH3 domain to the peptide).
In short: (§1)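 Four yeast species supplied the SH3 domains, which were expressed as GST fusions in E. coli BL21(DE3) and purified on glutathione Sepharose. Incubation with cellulose membranes carrying synthetic 15-mer peptides, cysteines exchanged for serines, ran overnight at 4°C at 10 μg/ml in TBS-based blocking buffer. Binding signal is reported as normalized, background-subtracted spot intensity averaged over replicates, in arbitrary units not shared between domains.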

Compared with B1, B3 is higher in “SPOT peptide array binding signal intensity” value: 13 for the first, 14 for the second.

What follows are binders tested against AgBbc1 in the same assay as above.
In short: as §1

First: B1
Second: B3
The “SPOT peptide array binding signal intensity” value of the first is higher: 148 for the first, 19.2 for the second.

The binders below were run against AgBem1-D1 in the same assay as above.
In short: as §1

Compared with B1, B3 is lower in “SPOT peptide array binding signal intensity” value: 23 for the first, 13 for the second.

What follows are binders tested against AgBzz1-D1 in the same assay as above.
In short: as §1

Going from B1 to B3, the “SPOT peptide array binding signal intensity” value falls from 27 to 15.

What follows are binders tested against AgBzz1-D2 in the same assay as above.
In short: as §1

First: B1
Second: B3
The “SPOT peptide array binding signal intensity” value of the first is higher: 33 for the first, 17 for the second.

The binders below were run against AgCyk3 in the same assay as above.
In short: as §1

Compared with B1, B3 is lower in “SPOT peptide array binding signal intensity” value: 6 for the first, 4 for the second.

The binders below were run against AgFus1 in the same assay as above.
In short: as §1

Going from B1 to B3, the “SPOT peptide array binding signal intensity” value rises from 4.5 to 202.

Each binder was assayed against AgHof1 in the same assay as above.
In short: as §1

First: B1
Second: B3
The “SPOT peptide array binding signal intensity” value of the first is lower: 8.5 for the first, 14 for the second.

What follows are binders tested against AgHse1 in the same assay as above.
In short: as §1

Going from B1 to B3, the “SPOT peptide array binding signal intensity” value rises from at most 0 to 1230.

What follows are binders tested against AgLsb1 in the same assay as above.
In short: as §1

First: B1
Second: B3
The “SPOT peptide array binding signal intensity” value of the first is higher: 9 for the first, 1 for the second.

What follows are binders tested against AgLsb4 in the same assay as above.
In short: as §1

Compared with B1, B3 is higher in “SPOT peptide array binding signal intensity” value: 28 for the first, 53 for the second.

These binders were tested against AgMyo5 in the same assay as above.
In short: as §1

Going from B1 to B3, the “SPOT peptide array binding signal intensity” value falls from 0.5 to at most 0.

These binders were tested against AgNbp2 in the same assay as above.
In short: as §1

Going from B1 to B3, the “SPOT peptide array binding signal intensity” value rises from at most 0 to 196.

Each binder was assayed against AgRvs167 in the same assay as above.
In short: as §1

Going from B1 to B3, the “SPOT peptide array binding signal intensity” value rises from 2 to 2.33.

These binders were tested against AgSho1 in the same assay as above.
In short: as §1

Going from B1 to B3, the “SPOT peptide array binding signal intensity” value rises from at most 0 to 23.

Each binder was assayed against AgSla1-D1-D2 in the same assay as above.
In short: as §1

First: B1
Second: B3
The “SPOT peptide array binding signal intensity” value of the first is lower: at most 0 for the first, 297 for the second.

The binders below were run against AgSla1-D3 in the same assay as above.
In short: as §1

Going from B1 to B3, the “SPOT peptide array binding signal intensity” value rises from 1 to 5.5.

These binders were tested against CaAbp1-D1 in the same assay as above.
In short: as §1

Going from B1 to B3, the “SPOT peptide array binding signal intensity” value rises from 17 to 736.

Each binder was assayed against CaAbp1-D2 in the same assay as above.
In short: as §1

Compared with B1, B3 is higher in “SPOT peptide array binding signal intensity” value: 8 for the first, 682 for the second.

Each binder was assayed against CaBbc1 in the same assay as above.
In short: as §1

First: B1
Second: B3
The “SPOT peptide array binding signal intensity” value of the first is higher: 314 for the first, 53.2 for the second.

These binders were tested against CaBem1-D1 in the same assay as above.
In short: as §1

Compared with B1, B3 is lower in “SPOT peptide array binding signal intensity” value: 68.5 for the first, at most 0 for the second.

These binders were tested against CaBzz1-D1 in the same assay as above.
In short: as §1

Compared with B1, B3 is lower in “SPOT peptide array binding signal intensity” value: 109 for the first, 35 for the second.

These binders were tested against CaBzz1-D2 in the same assay as above.
In short: as §1

First: B1
Second: B3
The “SPOT peptide array binding signal intensity” value of the first is higher: 51.2 for the first, 22 for the second.

The binders below were run against CaCyk3 in the same assay as above.
In short: as §1

First: B1
Second: B3
The “SPOT peptide array binding signal intensity” value of the first is higher: 285 for the first, 5 for the second.

Each binder was assayed against CaFus1 in the same assay as above.
In short: as §1

Going from B1 to B3, the “SPOT peptide array binding signal intensity” value rises from at most 0 to 727.

The binders below were run against CaHof1 in the same assay as above.
In short: as §1

Compared with B1, B3 is lower in “SPOT peptide array binding signal intensity” value: 0.5 for the first, at most 0 for the second.

The binders below were run against CaHse1 in the same assay as above.
In short: as §1

First: B1
Second: B3
The “SPOT peptide array binding signal intensity” value of the first is lower: at most 0 for the first, 42.8 for the second.

What follows are binders tested against CaLsb1 in the same assay as above.
In short: as §1

Going from B1 to B3, the “SPOT peptide array binding signal intensity” value falls from 0.75 to 0.5.

These binders were tested against CaLsb4 in the same assay as above.
In short: as §1

Going from B1 to B3, the “SPOT peptide array binding signal intensity” value falls from 102 to 59.5.

The binders below were run against CaMyo5 in the same assay as above.
In short: as §1

First: B1
Second: B3
The “SPOT peptide array binding signal intensity” value of the first is higher: 6.5 for the first, 0.25 for the second.

These binders were tested against SpBzz1-D2 in the same assay as above.
In short: as §1

First: B2
Second: B3
The “SPOT peptide array binding signal intensity” value of the first is higher: 71.5 for the first, at most 0 for the second.

Each binder was assayed against SpCyk3 in the same assay as above.
In short: as §1

First: B2
Second: B3
The “SPOT peptide array binding signal intensity” value of the first is lower: 2 for the first, 3 for the second.

The binders below were run against SpHof1 in the same assay as above.
In short: as §1

First: B2
Second: B3
The “SPOT peptide array binding signal intensity” value of the first is lower: at most 0 for the first, 54 for the second.

Each binder was assayed against SpHof1-2 in the same assay as above.
In short: as §1

First: B2
Second: B3
The “SPOT peptide array binding signal intensity” value of the first is lower: at most 0 for the first, 2.75 for the second.

What follows are binders tested against SpHof1-3 in the same assay as above.
In short: as §1

Going from B2 to B3, the “SPOT peptide array binding signal intensity” value rises from at most 0 to 586.

The binders below were run against SpHse1 in the same assay as above.
In short: as §1

First: B2
Second: B3
The “SPOT peptide array binding signal intensity” value of the first is lower: 52 for the first, 844 for the second.

Each binder was assayed against SpLsb1 in the same assay as above.
In short: as §1

Compared with B2, B3 is lower in “SPOT peptide array binding signal intensity” value: 13.5 for the first, 0.5 for the second.

These binders were tested against SpLsb4 in the same assay as above.
In short: as §1

Going from B2 to B3, the “SPOT peptide array binding signal intensity” value falls from 136 to 8.5.

The binders below were run against SpMyo1 in the same assay as above.
In short: as §1

Going from B2 to B3, the “SPOT peptide array binding signal intensity” value falls from 3740 to 2.5.

What follows are binders tested against SpNbp2 in the same assay as above.
In short: as §1

Going from B2 to B3, the “SPOT peptide array binding signal intensity” value rises from 65 to 418.

The binders below were run against SpPex13 in the same assay as above.
In short: as §1

First: B2
Second: B3
The “SPOT peptide array binding signal intensity” value of the first is higher: 93.5 for the first, 6.5 for the second.

What follows are binders tested against SpRvs167 in the same assay as above.
In short: as §1

First: B2
Second: B3
The “SPOT peptide array binding signal intensity” value of the first is higher: 202 for the first, at most 0 for the second.

Each binder was assayed against SpSla1-D1-D2 in the same assay as above.
In short: as §1

B2 and B3 cannot be ordered by “SPOT peptide array binding signal intensity” value: at most 0 for the first, at most 0 for the second.

These binders were tested against SpSla1-D3 in the same assay as above.
In short: as §1

First: B2
Second: B3
The “SPOT peptide array binding signal intensity” value of the first is lower: 3 for the first, 4 for the second.

What follows are binders tested against CaNbp2 in the same assay as above.
In short: as §1

B3 was tested, and the “SPOT peptide array binding signal intensity” value was 402.

What follows are binders tested against CaRvs167 in the same assay as above.
In short: as §1

B3 was tested, and the “SPOT peptide array binding signal intensity” value was 5.67.

These binders were tested against CaRvs167-3 in the same assay as above.
In short: as §1

B3 was tested, and the “SPOT peptide array binding signal intensity” value was 34.2.

These binders were tested against CaSho1 in the same assay as above.
In short: as §1

With B3 the “SPOT peptide array binding signal intensity” value was 664.

The binders below were run against CaSla1-D1-D2 in the same assay as above.
In short: as §1

B3 was tested, and the “SPOT peptide array binding signal intensity” value was 5.5.

What follows are binders tested against CaSla1-D3 in the same assay as above.
In short: as §1

With B3 the “SPOT peptide array binding signal intensity” value was at most 0.

These binders were tested against ScAbp1 in the same assay as above.
In short: as §1

For B3, the “SPOT peptide array binding signal intensity” value was 19.

These binders were tested against ScBbc1 in the same assay as above.
In short: as §1

In the case of B3, the “SPOT peptide array binding signal intensity” value is reported as 5.75.

Each binder was assayed against ScBem1-D1 in the same assay as above.
In short: as §1

B3 was tested, and the “SPOT peptide array binding signal intensity” value was 2.

Each binder was assayed against ScBzz1-D1 in the same assay as above.
In short: as §1

With B3 the “SPOT peptide array binding signal intensity” value was 5.5.

These binders were tested against ScBzz1-D2 in the same assay as above.
In short: as §1

B3 was tested, and the “SPOT peptide array binding signal intensity” value was 2.5.

The binders below were run against ScCyk3 in the same assay as above.
In short: as §1

With B3 the “SPOT peptide array binding signal intensity” value was 311.

These binders were tested against ScFus1 in the same assay as above.
In short: as §1

In the case of B3, the “SPOT peptide array binding signal intensity” value is reported as 224.

What follows are binders tested against ScHof1 in the same assay as above.
In short: as §1

For B3, the “SPOT peptide array binding signal intensity” value was at most 0.

The binders below were run against ScHse1 in the same assay as above.
In short: as §1

In the case of B3, the “SPOT peptide array binding signal intensity” value is reported as 2010.

The binders below were run against ScLsb1 in the same assay as above.
In short: as §1

B3 was tested, and the “SPOT peptide array binding signal intensity” value was at most 0.

The binders below were run against ScLsb2 in the same assay as above.
In short: as §1

With B3 the “SPOT peptide array binding signal intensity” value was 7.5.

These binders were tested against ScLsb3 in the same assay as above.
In short: as §1

With B3 the “SPOT peptide array binding signal intensity” value was 54.

The binders below were run against ScLsb4 in the same assay as above.
In short: as §1

With B3 the “SPOT peptide array binding signal intensity” value was at most 0.

Each binder was assayed against ScMyo3 in the same assay as above.
In short: as §1

With B3 the “SPOT peptide array binding signal intensity” value was 3.

The binders below were run against ScMyo5 in the same assay as above.
In short: as §1

For B3, the “SPOT peptide array binding signal intensity” value was 1.5.

Each binder was assayed against ScNbp2 in the same assay as above.
In short: as §1

B3 was tested, and the “SPOT peptide array binding signal intensity” value was 230.

Each binder was assayed against ScPex13 in the same assay as above.
In short: as §1

B3 was tested, and the “SPOT peptide array binding signal intensity” value was 1.

What follows are binders tested against ScRvs167 in the same assay as above.
In short: as §1

For B3, the “SPOT peptide array binding signal intensity” value was 7.67.

What follows are binders tested against ScSho1 in the same assay as above.
In short: as §1

With B3 the “SPOT peptide array binding signal intensity” value was 512.

Each binder was assayed against ScSla1-D1-D2 in the same assay as above.
In short: as §1

With B3 the “SPOT peptide array binding signal intensity” value was 56.5.

Each binder was assayed against ScSla1-D3 in the same assay as above.
In short: as §1

With B3 the “SPOT peptide array binding signal intensity” value was at most 0.

The binders below were run against SpAbp1-D1 in the same assay as above.
In short: as §1

B3 was tested, and the “SPOT peptide array binding signal intensity” value was 420.

What follows are binders tested against SpBbc1 in the same assay as above.
In short: as §1

B3 was tested, and the “SPOT peptide array binding signal intensity” value was at most 0.

Each binder was assayed against SpBzz1-D1 in the same assay as above.
In short: as §1

B3 was tested, and the “SPOT peptide array binding signal intensity” value was 27.
